Results on 93 compounds are retold here after PubChem BioAssay AID1497 (Sanford-Burnham Center for Chemical Genomics, 2009).

Screen size: about 93,000 compounds; about 500 (0.54%) were called active. This is one part of a sample in which actives are shown more often than they occur.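 The calls were made as follows: active = primary inhibition of 50% or more at 10 µM, then 40% or more on retest; inactive = the rest.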

Sequence of Integrin beta-2 (Homo sapiens) + Integrin alpha-M (Homo sapiens) (P05107 whole entry, looked up, other chains not shown): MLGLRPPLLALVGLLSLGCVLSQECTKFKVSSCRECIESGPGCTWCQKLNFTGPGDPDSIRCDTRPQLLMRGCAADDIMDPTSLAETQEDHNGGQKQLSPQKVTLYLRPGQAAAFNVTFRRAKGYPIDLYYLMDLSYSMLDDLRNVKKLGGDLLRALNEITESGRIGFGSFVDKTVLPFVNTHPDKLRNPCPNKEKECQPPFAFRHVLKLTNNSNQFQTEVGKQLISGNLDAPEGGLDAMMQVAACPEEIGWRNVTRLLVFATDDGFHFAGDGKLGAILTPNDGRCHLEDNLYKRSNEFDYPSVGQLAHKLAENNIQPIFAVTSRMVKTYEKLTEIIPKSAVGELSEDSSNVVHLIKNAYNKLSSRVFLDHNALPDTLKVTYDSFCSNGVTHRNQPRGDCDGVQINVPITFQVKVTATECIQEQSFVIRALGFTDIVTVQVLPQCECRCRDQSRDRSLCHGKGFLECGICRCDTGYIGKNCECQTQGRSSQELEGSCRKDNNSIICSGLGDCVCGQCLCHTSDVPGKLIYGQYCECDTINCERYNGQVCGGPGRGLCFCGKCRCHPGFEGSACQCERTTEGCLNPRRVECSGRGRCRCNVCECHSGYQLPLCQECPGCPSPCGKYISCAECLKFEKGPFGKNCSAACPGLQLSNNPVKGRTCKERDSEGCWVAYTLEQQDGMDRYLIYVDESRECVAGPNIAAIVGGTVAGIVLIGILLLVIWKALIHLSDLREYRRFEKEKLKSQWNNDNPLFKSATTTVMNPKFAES

The test has as its target Integrin beta-2 (Homo sapiens) + Integrin alpha-M (Homo sapiens) (UniProt P05107+P11215). The test is described as follows: inhibitors of CD11b/CD18 adhesion to fibrinogen, primary screen, K562 cells, luminescence (AID 1497). To be noted: ATPlite luminescence, at 10 µM, stronger effect = higher value, Mn2+ added to activate the integrin.
For `O=C(NCC1CCCO1)/C(=C/c1ccc(Cl)cc1)NC(=O)c1ccccc1` (stereo not drawn), the inhibition was 2.4% (inactive).
In the case of `COc1ccc([N+](=O)[O-])cc1NC(=O)C(C)OC(=O)C1c2ccccc2Oc2ccccc21` (stereo not drawn), the inhibition is 26.5% (inactive).
`CCc1ccc2oc(-c3ccc(N)cc3)nc2c1`: the inhibition is 62.3% (active).
On to `CCC(C(=O)OCC(=O)Nc1c(Cl)cc(Cl)cc1Cl)c1ccccc1` (stereo not drawn), for which the inhibition is 14.9% (inactive).
In the case of `CCCn1c(N)c(C(=O)CSc2nnc(-c3cccnc3)n2-c2ccc(C)cc2C)c(=O)[nH]c1=O`, the inhibition was -8.1% (inactive).
Turning to `COC(=O)c1ccccc1NC(=O)c1ccccc1NS(C)(=O)=O`, the inhibition was -14.9% (inactive).
To `Cc1nc(CNS(=O)(=O)c2cccnc2)cs1` belongs -2.1% (inactive).
In the case of `Nc1nc(CC(=O)CSc2ccc(Cl)cc2)nc(Nc2ccc(F)cc2)n1`, the inhibition is -3.1% (inactive).
`N#Cc1c(NC(=O)c2ccc(N3CCOCC3)c([N+](=O)[O-])c2)sc2c1CCCC2`: the inhibition was 2.3% (inactive).
Regarding `Cc1cccc(NC(=O)Cn2c(=O)n(Cc3ccccc3)c(=O)c3c(C)c(C)sc32)c1`, the inhibition was -17.5% (inactive).
Turning to `COc1ccc(CCNc2cc(C)nc3c(-c4ccc(Cl)cc4)c(C)nn23)cc1OC`, the inhibition is 2.7% (inactive).
As for `COc1ccccc1N=Cc1c(O)c2ccccc2oc1=O`, the inhibition is 6% (inactive).
Consider `OCC(CO)(CO)NCc1ccc(-c2ccccc2)cc1`, for which the inhibition was 3.8% (inactive).
With `Cc1nnc(NC(=O)Nc2ccc(Cl)c(Cl)c2)s1` the figure was 37% (inactive); with `O=S(=O)(Nc1ccc(Oc2ncccn2)c(Cl)c1)c1ccc(F)cc1`, -21.1% (inactive); with `CCC(=O)Nc1ccc2c(c1)nc(CCN1CCN(C)CC1)n2C`, 3.3% (inactive).
To `CCOC(=O)c1c(NC(=O)C2CCN(S(=O)(=O)c3ccc(Cl)cc3)CC2)sc2c1CCCC2` belongs -25.4% (inactive); to `Cc1ccc(S(=O)(=O)NCc2csc(C)n2)c(C)c1`, -9% (inactive); to `Cc1cc(N2CCN(Cc3ccc4c(c3)OCO4)CC2)n2ncnc2n1`, -10.2% (inactive).
Consider `COc1cccc(N(C(=O)C2COc3ccccc3O2)C(C(=O)NC2CCCCC2)c2ccc(O)cc2)c1` (stereo not drawn), for which the inhibition is -5% (inactive).
With `O=C(Nc1ccccc1)c1ccccc1NC(=O)C(F)(F)F` the figure was 77.1% (active); with `CCOc1ccc(NC(=O)c2ccccc2NS(C)(=O)=O)cc1`, -19.4% (inactive).
With `Cc1ccc(S(=O)(=O)C2C(=O)NC3(C)CC2c2ccccc2O3)cc1` (stereo not drawn) the figure was 19.1% (inactive).
Regarding `CCc1nc(C)cn1S(=O)(=O)c1cc(OC)c(C)cc1C`, the inhibition is 51.2% (active).
With `Cc1nnc(NC(=O)Cn2c(=O)sc3ccccc32)s1`, the inhibition was -2.7% (inactive).
With `O=C(NCCN1CCOCC1)c1cc(Sc2cccc(Cl)c2)nc2ccccc12`, the inhibition was 4.4% (inactive).
As for `O=C(Cc1ccc(-c2ccccc2)cc1)NC(c1ccccc1)c1ccccc1`, the inhibition was -18.2% (inactive).
With `Cc1csc(=Nc2ccccc2)n1CCO` the figure was -4.3% (inactive); with `Cc1nc2ccccc2cc1O`, 20.1% (inactive); with `CN(C(=O)c1c(Cl)cnn1C)C12CC3CC(CC(C3)C1)C2`, -23% (inactive).
`Cc1ccc(-c2nc(C)sc2CC(=O)OCC(=O)Nc2c(F)cccc2F)cc1`: the inhibition was 16.1% (inactive).
Regarding `Cc1c(C(=O)OC(C)C)sc(NC(=O)c2cccnc2)c1C#N`, the inhibition was 86% (active).
Regarding `N/C(=N\OC(=O)Nc1ccc(Cl)c(Cl)c1)c1ncc(C(F)(F)F)cc1Cl`, the inhibition is -4.4% (inactive).
Consider `Cc1c(NS(=O)(=O)c2ccc(NC3CCCC3)c([N+](=O)[O-])c2)c(=O)n(-c2ccccc2)n1C`, for which the inhibition was 1% (inactive).
Regarding `CC1CCN(c2ccc(C(=O)NCc3ccc4c(c3)OCO4)cc2[N+](=O)[O-])CC1`, the inhibition was 6.9% (inactive).
In the case of `CCCOC(=O)c1c(NC(=O)c2cnn3c2NC(c2ccccc2)CC3C(F)(F)F)sc2c1CCCC2` (stereo not drawn), the inhibition was -9.3% (inactive).
For the compound `O=c1oc2cc(O)ccc2cc1-c1ccc(F)cc1`, the inhibition was -2.5% (inactive).
In the case of `COc1ccc(CCNC(=O)CCn2c(=O)oc3ccccc32)cc1OC`, the inhibition was -58.2% (inactive).
With `Cc1nc(C)c(-c2csc(NCCc3ccccc3)n2)s1`, the inhibition is 89.8% (active).
Take `CCCn1c(C)cc(/C=C(\C#N)C(=O)OCC(=O)Nc2cc(OC)c(OC)c(OC)c2)c1C`: the inhibition was 5.7% (inactive).
Turning to `COc1ccc(NC(=O)c2ccc(OC)cc2)cc1`, the inhibition was -5.7% (inactive).
On to `COC(=O)N/N=C/c1ccc(-c2ccc(Cl)c(Cl)c2)o1`, for which the inhibition is 9.8% (inactive).
Consider `Cc1ccc(CSCC(N)C(=O)O)cc1` (stereo not drawn), for which the inhibition was -2% (inactive).
For the compound `CCc1nnc(NC(=O)C2CC(=O)N(c3ccc4c(c3)OCCO4)C2)s1` (stereo not drawn), the inhibition was 12.3% (inactive).
To `Cc1ccc(C)c(NC(=S)NCC(c2cccnc2)N2CCOCC2)c1` (stereo not drawn) belongs -16.8% (inactive); to `O=C(Oc1ccc([N+](=O)[O-])cc1)c1ccc(Cl)c(S(=O)(=O)N2CCCCC2)c1`, 8.6% (inactive).
For `Cc1ccc(N/N=C2\COC(C)(C)CC2=O)cc1`, the inhibition was 4.6% (inactive).
For `CCCc1ccc(-c2c(C)sc(NC(=O)c3ccnn3C)c2C#N)cc1`, the inhibition is 62.4% (active).
In the case of `Cc1[nH]n(-c2cccc(Cl)c2)c(=O)c1/C=N/n1c(C)nc2ccccc2c1=O`, the inhibition is 16.1% (inactive).
`Cc1ccc(NC(=O)CC2C(=O)N(Cc3ccccc3)C(=S)N2NC(=O)c2cccc(F)c2)c(C)c1` (stereo not drawn): the inhibition is 1.5% (inactive).
As for `COc1ccc(C(=O)Nc2ccc(CN3CCOCC3)cc2)cc1`, the inhibition was -3.3% (inactive).
With `CCOC(=O)/C(C#N)=C/c1ccc(N2CCN(Cc3ccccc3)CC2)cc1` the figure was 82.1% (inactive); with `Cc1ccc(S(=O)(=O)C(C#N)c2nc3ccccc3nc2N2CCCC2)cc1C` (stereo not drawn), 63.1% (active).
For `Cc1ccc(/C=N/NC(=O)CNC(=O)COc2ccccc2)o1`, the inhibition is -10.5% (inactive).
For the compound `FC(F)Oc1ccccc1NC(=S)Nc1cccc(Cl)c1Cl`, the inhibition was 64.3% (inactive).
With `Cc1ccc(-n2ncc3c(N4CCN(c5ccc(F)cc5)CC4)ncnc32)c(C)c1` the figure was 39.7% (inactive); with `COc1ccc(C(=O)Nc2ccccc2C(=O)N/N=C/c2ccc(O)c(OC)c2)cc1`, 106% (inactive).
For `CC(=C/c1ccccc1)/C=N/NC(=O)c1cc(C)oc1C`, the inhibition is 4.2% (inactive).
To `CCOc1ccc(S(=O)(=O)N/N=C(\C)c2ccc(Cl)c(Cl)c2Cl)cc1` belongs 8.2% (inactive); to `C/C(=N/NC(=O)C1COc2ccccc2O1)c1ccco1` (stereo not drawn), 4.4% (inactive); to `CCOC(=O)c1cnc2ccc(F)cc2c1Nc1ccc2c(c1)OCCO2`, 2.6% (inactive).
In the case of `Cc1ccc(S(=O)(=O)Nc2ccc3ncccc3c2)cc1`, the inhibition was 75.1% (active).
In the case of `Cc1ccccc1NC(=O)CSC1=NCCN1`, the inhibition is -19.9% (inactive).
With `Cc1cc(N2CCN(S(=O)(=O)c3ccc(C)c(C)c3)CC2)c2ccccc2n1` the figure was 41.1% (inactive).
As for `O=C(CCCCCNC(=O)c1ccccc1)N/N=C/c1ccccc1`, the inhibition is 9.3% (inactive).
Take `O=c1c(Cl)c(NCc2ccc(F)cc2Cl)cnn1C12CC3CC(CC(C3)C1)C2`: the inhibition was -4% (inactive).
To `Cc1sc2ncnc(Sc3nc4ccccc4s3)c2c1C` belongs -5.9% (inactive).
For the compound `Cc1nc2ccccc2cc1OCc1ccc(F)cc1`, the inhibition was 98.8% (active).
Regarding `COc1ccc(CCNC(=O)CSc2nc(-c3ccc(OC)c(OC)c3)ccc2C#N)cc1`, the inhibition was 18.5% (inactive).
For `CCCCCCc1cc2cc(-c3nnc(-c4ccccc4)o3)c(=O)oc2cc1O`, the inhibition is 94% (active).
For `O=C(NNC(=S)Nc1ccc(Br)cc1Cl)c1ccco1`, the inhibition was 89.9% (active).
Take `COc1ccc(NS(=O)(=O)c2ccc(NC(=S)NC(=O)/C=C/c3ccc(C)cc3)cc2)nn1`: the inhibition was -15% (inactive).
`C/C(=N\NC(=O)c1cc2c(s1)CCC(C)C2)c1cccnc1` (stereo not drawn): the inhibition is 1.2% (inactive).
With `CCn1c2ccccc2c2cc(NC(=O)COC(=O)c3ccccc3Br)ccc21`, the inhibition is 2.2% (inactive).
Take `CCN1CCCC1CNc1ncnc2c1[nH]c1ccc(F)cc12` (stereo not drawn): the inhibition is -18.1% (inactive).
Take `Cc1ccc(-n2nc3cc(Cl)c(NC(=O)c4ccco4)cc3n2)cc1`: the inhibition was 3.9% (inactive).
On to `O=C(Nc1nnc(C2COc3ccccc3O2)o1)c1ccc(F)cc1` (stereo not drawn), for which the inhibition was -27.3% (inactive).
To `CC(C)NC(=S)N1CCN(C(c2ccccc2)c2ccccc2)CC1` belongs -11.6% (inactive).
On to `Fc1ccc2[nH]c3c(N4CCSCC4)ncnc3c2c1`, for which the inhibition was 81.7% (active).
Take `CCOC(=O)c1csc(NC(=O)Nc2cccc(OC)c2)n1`: the inhibition was -1.6% (inactive).
As to `Cc1c(Cl)cccc1NC(=O)CC1SC(=NCC2CCCO2)NC1=O` (stereo not drawn), the inhibition is 12.8% (inactive).
With `CCOC(=O)c1cc(NC(=O)c2cccnc2)cc(C(=O)OCC)c1` the figure was -52.6% (inactive).
On to `Cc1cc(C)c(NC(=S)N2CCCC2C(=O)O)c(C)c1` (stereo not drawn), for which the inhibition was -8.3% (inactive).
With `N#C/C(=C(/O)COC(=O)COc1ccc(Cl)cc1)c1nc2ccccc2[nH]1`, the inhibition was 1.5% (inactive).
Consider `CC(C)C(=O)Nc1cccc(NC(=O)c2ccc([N+](=O)[O-])cc2Cl)c1`, for which the inhibition was -3.1% (inactive).
To `O=C(CN1CCN(c2ccccn2)CC1)N1CCc2ccccc21` belongs 5.5% (inactive); to `CCCN(CC1COc2ccccc2O1)C(=S)Nc1ccc(C)cc1` (stereo not drawn), 9.6% (inactive).
Turning to `C=CCNC(=S)NNC(=O)COc1c(Cl)cc(Cl)cc1Cl`, the inhibition was -6.9% (inactive).
As for `Fc1ccc2[nH]c3c(N4CCN(Cc5ccc6c(c5)OCO6)CC4)ncnc3c2c1`, the inhibition was 103% (active).
Consider `CC(C)(C)NC(=O)COC(=O)c1cc(Br)ccc1Cl`, for which the inhibition is 12.8% (inactive).
To `Cc1ccc(S(=O)(=O)Nc2nc3ccccc3nc2N2CCc3ccccc3C2)cc1` belongs 71.6% (inactive).
To `CCCCC1N2CC3([N+](=O)[O-])CN1CC([N+](=O)[O-])(C2)C3(C)C` (stereo not drawn) belongs -3.2% (inactive); to `CCCN1CNC(=S)N(CCc2ccccc2)C1`, -28.3% (inactive).
